Screens: PubChem, National Center for Advancing Translational Sciences (NCATS)
Shown are actives, neighbours in structure and some others; about 13% of the full set was active somewhere.
Pf growth 96h: P. falciparum growth inhibition at 96 hour, primary screen for plastid delayed-death inhibitors | 320,000 compounds, 6.9% hits | AID 504834 | Potency, µM (titrated, usually from 28.7 µM), usual class: inhibitors | P. falciparum luciferase reporter growth, 96 h
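Parasite growth measured via integrated firefly luciferase reporter in P. falciparum. Infected erythrocytes at 2% hematocrit, 0.05% parasitemia final were treated 96 hours at 37 C under 5% CO2, and luminescence was read.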
HCV inhibitor: inhibitors of hepatitis C virus infection; Huh7.5.1 HCVcc-Cre infection, luciferase reporter, 44 h; AID 651820; 340,000 compounds, 3.4% hits; Potency, µM (doses to about 41.8 µM), actives largely listed as inhibitors
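Compounds are dispensed onto cells plated 4 h earlier at 1,000 per well, with HCVcc-Cre virus (about 0.5 moi) added next. Following 44 h of culture, luminescent signal is measured for 15 sec after 15 min with substrate at room temperature.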
HCMV antiviral: inhibitors of human cytomegalovirus. 410,000 compounds, 4.5% hits. HFF cells, HCMV-luciferase reporter, 72 h; hits give low values. activity change, negative = inhibition, % at 57.5 µM; in the data active means activity change below about -60%; inconclusive means no clear call, values can overlap the other calls; inactive means above about -39%
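HFF cells seeded 16 h at 37C, treated with compounds, infected with luciferase-reporter HCMV at MOI 1 PFU/cell; luciferase read at 72 h post infection, normalized to buffer-only and Salinomycin controls.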
Pf growth 48h: inhibits P. falciparum growth in the first generation, 48 h; P. falciparum luciferase growth in erythrocytes, 48 h; Potency, µM (doses to about 28.7 µM), hits mostly inhibitors; 310,000 compounds, 5.9% hits
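In quantitative HTS format, infected erythrocytes bearing luciferase-reporter parasites were treated for a single generation at 37 C. Luminescence after adding detection reagent served as the growth measure.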
Hits are given with their value; 0 = inactive; ? = inconclusive; - = no result shown; ! = not confirmed by another sample; [ ] = remark or other dose. Unless noted, the call rests on the fitted dose curve; in most records, active means well fitted inhibition curve with a large enough effect; inconclusive means small, poorly fitted or top-dose-only effect, or another doubt; inactive means no such curve, though single readings can be large or run the other way.

SMILES	Pf growth 96h	HCV inhibitor	HCMV antiviral	Pf growth 48h
COc1cc(NC(=O)C2CSC3(C)CCC(=O)N23)c(OC)cc1Cl (stereo unspecified)	0	10µM	0	?
O=C(N=Nc1c(O)[nH]c2ccc(Br)cc12)c1cc(-c2cccs2)nc2ccccc12	0	?	-61	0
COc1cccc2c(Cl)c(CCCl)c(C)nc12	0	0	-69	0
CC(=O)OC(C)(C)C1Cc2cc3ccc(=O)oc3cc2O1 (stereo unspecified)	0	0	0	0
CCOC(=O)C1=C(C)N=C2SCCC(=O)N2[C@@H]1/C=C/c1ccccc1	0	0	0	0
COc1cccc(COc2ccc3c(C)c(Cc4ccccc4)c(=O)oc3c2)c1	-	?	0	-
CC(C)c1ccc(NC(=O)c2ccc(NS(C)(=O)=O)cc2)cc1	?	6.3µM	0	0
Cc1ccccc1CNC(=O)Cn1nc(C)c2nn(-c3ccc(Cl)cc3)c(C)c2c1=O	-	-	0	-
CCC(C)[C@@H](N)C(=O)N/N=C/c1ccc2ncccc2c1 (stereo partly specified)	12µM	0	0	?
Nc1c(C(=O)c2ccccc2)sc2c1c(=O)[nH]c(=O)n2-c1ccccc1	0	0	0	0
COc1cccc(F)c1C(=O)NC(=O)Nc1ccc2nc(C)oc2c1	2.1µM	0	-	2.1µM
CCn1cc(/C=C(\NC(=O)c2ccc(C)cc2)C(=O)NCCCn2ccnc2)c2ccccc21	-	-	0	-
Cc1noc(/C=C/N(C)C)c1S(=O)(=O)N1CCN(c2ccc(F)cc2)CC1	?	0	-62	0
Cc1ccc(C2=NC(c3ccccc3)=Nc3ccc(Cl)cc3N2)cc1	-	-	0	-
COc1ccc(OCc2cc(C(=O)N(C)Cc3cc(C4CC4)n[nH]3)no2)c(Cl)c1	0	?	0	9.3µM
O=C(Nc1ccc(N2CCOCC2)c(C(=O)O)c1)c1ccco1	0	-	-	-
O=C1C=C(NCCc2cc(Br)c(O)c(Br)c2)C(=O)c2ncccc21	-	?	-100	-
COC(=O)c1cc(S(=O)(=O)NCc2ccccc2Cl)c[nH]1	2.6µM	0	-	0
CCn1cc(C(=O)NN)c(=O)c2cc(F)c(N3CCOCC3)cc21	12µM	0	0	?
CCOC(=O)c1ccc(NS(=O)(=O)c2ccc3c(c2)n(C)c(=O)n3C)cc1	0	0	-67!	0
Cc1cccn2c(=O)c3cc(C#N)c(=O)n(-c4nnc(SCc5ccc(F)cc5)s4)c3nc12	-	-	0	-
O=C(Cn1c(=O)oc2cc(S(=O)(=O)NCc3ccccc3)ccc21)Nc1cccc(F)c1	-	-	0	-
CC(CNC(=O)c1cc2ccccn2n1)c1ccccc1 (stereo unspecified)	-	-	0	-
CCCCOC(=O)c1ccc(NC(=O)c2c(OC)cccc2OC)cc1	0	?	0	0
CC(C)(O)C#Cc1ccc(CN2CCN(Cc3ccsc3)C(CCO)C2)s1 (stereo unspecified)	8.3µM	0	0	0
SMILES	Pf growth 96h	HCV inhibitor	HCMV antiviral	Pf growth 48h
Cc1ccccc1C1C2=C(Nc3[nH]n(-c4ccccc4)c(=O)c31)c1ccccc1C2=O (stereo unspecified)	?	0	-	?
CC(C)(C)C(=O)c1sc2nc(-c3cccs3)cc(C(F)(F)F)c2c1N	0	0	0	0
CCOc1ccc(CNCc2c(C(=O)O)c(C)n(Cc3ccc(F)cc3Cl)c2C)cc1	-	-	0	-
Cc1ccc(Cn2c(C)c(CNCc3ccccc3F)c(C(=O)O)c2C)cc1	-	-	0	-
CCCC(=O)Oc1ccc(N(C(=O)CCC)S(=O)(=O)c2cccc([N+](=O)[O-])c2)cc1	4.7µM	0	0	0
Fc1ccc(-n2cc(-c3ccccc3)c3c(NN4CCOCC4)ncnc32)cc1	?	?	?	15µM
CC(C)Sc1cc(N2CCCC2)nc(-c2ccccc2Cl)n1	?	?	0	?
O=C1CN(C(=O)COc2ccc(Cl)c(Cl)c2)c2ccccc2N1	3.29µM	0	-66.3	13.1µM
CCC(=NC(C)c1ccccc1)c1c(O)n(C)c(=O)n(C)c1=O (stereo unspecified)	0	5.6µM	?	0
O=S(=O)(CS(=O)(=O)c1ccccc1Br)c1ccccc1Br	-	-	0	-
Cc1c(C(=O)NC2CCCc3ccccc32)oc2ccc(S(=O)(=O)N3CCCCC3)cc12 (stereo unspecified)	1.85µM	0	0	?
Cc1nn(CCCC(=O)NCCc2ccc(Cl)cc2)c(=O)c2nn(-c3ccccc3)c(C)c12	13µM	?	0	0
COc1cc(/C=N/NC(=O)c2ccccc2)ccc1O	0	0	0	0
COc1cccc(/C(C#N)=C/c2c(-c3ccc(Cl)cc3)nc3c(C)cccn23)c1	?	11µM	?	1.3µM
COc1ccc(C(NC(=O)CC(C)C)c2c(O)ccc3ccccc23)cc1 (stereo unspecified)	0	?	0	?
COC(=O)[C@@]12CCCCN1[C@H](c1ccc(-c3cccc(Cl)c3)c(OC)c1)[C@@H]1C(=O)N(C)C(=O)[C@@H]12	7.4µM	?	0	9.3µM
CC(C)OC(=O)n1c(=S)oc2ccccc21	0	0	0	-
CC(C)c1ccc(NC(=O)CSc2nc(=O)n(Cc3cccnc3)c3c2CCC3)cc1	-	-	-107	-
CCC1(c2ccccc2)ON(c2c(Br)cccc2Br)C1=O (stereo unspecified)	0.415µM	?	?	0.415µM
CC(C)n1ncc2c(C(=O)NCc3cccnc3)cc(C3CC3)nc21	?	7.9µM	0	?
c1coc(CNc2ncnc3nc[nH]c23)c1	9.3µM	?	0	0
CCN(CC)CCNc1ccc(CO)c2sc3ccccc3c(=O)c12	2.9µM	?	-96	3.7µM
CSc1cccc(NC(=O)c2cccc(N3CCCS3(=O)=O)c2)c1	-	-	0	-
COc1ccc(Cc2nnc(SCC(=O)N3CCCC3)o2)cc1	0	0	0	0
COc1ccccc1N1CCN(C(=O)CSc2nc(-c3ccc(C(C)C)cc3)no2)CC1	-	-	0	-
SMILES	Pf growth 96h	HCV inhibitor	HCMV antiviral	Pf growth 48h
CCOC(=O)N1CCN(C(=O)CN2C(=O)CC(C)(C)S(=O)(=O)c3ccccc32)CC1	3.3µM	0	0	-
Cc1ccc(CCNC(=O)CCCn2nc(C)c3c(C)n(-c4ccccc4)nc3c2=O)cc1	-	-	0	-
COc1cccc(N2CCN(CC(=O)Nc3nnc(-c4ccccc4)s3)CC2)c1	-	6.3µM	0	?
Cc1cccc(N2CCN(Cc3nnc(-c4ccc5c(c4)OCO5)o3)CC2)c1C	-	-	0	-
Nc1ncnc2c1ncn2C1OC(CO)C2OC21 (stereo unspecified)	-	-	0	-
O=c1cc(C(F)(F)F)[nH]c2ccccc12	?	0	0	0
CCN1CCN(Cc2nc3cc(NC(=O)c4cc(OC)c(OC)c(OC)c4)ccc3n2CC)CC1	-	-	0	-
CCOc1ccc(CCNC(=O)c2nn(C)c3c2CSc2ccc(C)cc2-3)cc1OCC	-	-	0	-
CCOc1ccc(S(=O)(=O)N2CCCCC2)cc1NC(=O)C1CSC2(C)CCC(=O)N12 (stereo unspecified)	?	0	0	1µM
